Measured values from PubChem BioAssay (NCATS).
Results filed as inconclusive are left out. Activity calls are given as the source filed them. Unless noted, calls come from the whole dose curve; as a rule, active = well fitted curve in the direction sought with a large enough effect; inconclusive = small, poorly fitted or top-dose-only effect, or another doubt; inactive = no such curve, though single readings can be large; an effect the other way counts as inactive or inconclusive.

Tests used:
[1] = Cell Viability - HUV-EC-C (AID 542);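 note: cells exposed to compound for 40 hours; % is set by controls: 0 for no effect and ±100 for the full control effect; nearly all actives have a fitted effect of over 35% in size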
Summary of the method: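 Decrease in cellular ATP, quantified by luciferase luminescence, reflects toxicity in normal human vascular endothelial HUV-EC-C cells given compound for 40 hr in complete culture medium. Values are AC50s from concentration-response curves.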

[2] = Cellular Toxicity (caspase-3) HepG2 (AID 654);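 note: cells exposed to compound for 16 hours before reading; 0% = DMSO alone and 100% = caspase signal from 100 µM tamoxifen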
Summary of the method: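 qHTS, HepG2, 1500 cells/well, complete medium; cpd 16 h 37 °C; Caspase-Glo 3/7, 20 min RT; lum. Norm: DMSO vs 100 uM tamoxifen; AC50 Hill fit.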

[3] = Cellular Toxicity (caspase-3) MRC-5 (AID 659);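 note: 0% = DMSO basal and 100% = 10 µM staurosporine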
Summary of the method: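 Concentration-dependent caspase 3/7 activation is measured in human normal lung fibroblasts (MRC-5) following 16-hour treatment. AC50 values come from standard Hill-equation modeling of luminescence normalized to DMSO and 10 uM staurosporine.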

[4] = MultiTox-Fluor Cytotoxicity Assay - LYMP1-002 - Live Cells (AID 955);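 note: cells exposed to compound for 16 hours; % is set by controls: 0 for no effect and ±100 for the full control effect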
Summary of the method: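 Cytotoxicity in the human lymphoblastoid line LYMP1-002 is measured as loss of live-cell protease activity after 16 h treatment in complete culture medium. AC50 is derived from Hill-equation fits of qHTS concentration-response data.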

[5] = Cell Viability - LYMP1-003 - Assay at 40 hr (AID 964); note: % is set by controls: 0 for no effect and ±100 for the full control effect; nearly all actives have a fitted effect of over 60% in size
Summary of the method: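 This qHTS cytotoxicity screen treats human lymphoblastoid cells (LYMP1-003) with compounds for 40 hr and quantifies cellular ATP via luciferase luminescence.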

[6] = Cell Viability - LYMP2-009 (AID 968);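 note: cells exposed to compound for 24 h at 37 °C; 0% = DMSO alone and the full-kill end = tetraoctylammonium bromide at 92 µM; nearly all actives have a fitted effect of over 55% in size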
[7] = Cell Viability - LYMP2-017 (AID 972);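 note: cells exposed to compound for 24 hours at 37 °C; % is set by controls: 0 for no effect and ±100 for the full control effect; nearly all actives have a fitted effect of over 55% in size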
Summary of the method: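 Steps: plate 2500 lymphoblastoid cells per well; incubate 5 hr at 37 C; add compound across a concentration series and incubate 24 hr at 37 C; add CellTiter-Glo and read luminescence after 30 min at room temperature; fit Hill curves for AC50.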

[8] = Cell Viability - LYMP2-025 (AID 976);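 note: cells exposed to compound for 24 h at 37 °C; plate controls were DMSO only for no effect and tetraoctylammonium bromide control for full effect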
Summary of the method: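 In qHTS format, LYMP2-025 lymphoblastoid cells in complete culture medium received compound for 24 hr; ATP-based CellTiter-Glo signal gave viability, with AC50 derived by Hill equation.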

[9] = Cell Viability - LYMP2-026 (AID 989);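 note: cells exposed to compound for 24 h at 37 °C; % is set by controls: 0 for no effect and ±100 for the full control effect; nearly all actives have a fitted effect of over 50% in size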
Summary of the method: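 Concentration-dependent loss of intracellular ATP in human lymphoblastoid cells after 24 hr at 37 C, quantified by luciferase luminescence. AC50 derived from standard Hill equation.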

[10] = qHTS assay for small molecule activators of the p53 signaling pathway (AID 651743; active = well fitted activation curve with a large enough effect in the signal ratio, not every such curve was filed as active; the % refers to the signal ratio; note: % of control where 0% means no effect); conditions: HCT-116 p53RE-bla, beta-lactamase FRET ratio, 16 h; activation: hits give high values
Summary of the method: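 Screen for p53 pathway agonists uses stably transfected p53RE-bla HCT-116 cells, 4,000 per well, treated 16 h at 37 C with compounds in DMSO.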

[11] = qHTS assay for small molecule disruptors of the mitochondrial membrane potential - 1 hr assay (AID 651754; calls by dose curve; note: % is set by controls: 0 for no effect and ±100 for the full control effect; nearly all actives have a fitted effect of over 35% in size)
Summary of the method: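 Steps: seed HepG2 cells and let attach overnight; pin-transfer compound or vehicle; incubate 1 hr at 37C; add Mito-MPS dye for 30 min; read two-channel fluorescence for monomer and aggregate forms.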

[12] = target: Nuclear receptor ROR-gamma (Homo sapiens) (UniProt P51449); assay: qHTS assay for small molecule antagonists of the retinoid-related orphan receptor gamma (ROR-gamma) signaling pathway (AID 651802);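 note: CHO cells with doxycycline-induced ROR-gamma expression; luciferase reporter luminescence driven by ROR response element; % is set by controls: 0 for no effect and ±100 for the full control effect; nearly all actives have a fitted effect of over 60% in size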
Summary of the method: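 Antagonism is scored as a fall in luminescence from a RORE-luciferase reporter in CHO cells expressing ROR under a TET-inducible promoter, measured 16hr after doxycycline induction in the presence of compound.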

[13] = qHTS assay for small molecule agonists of the antioxidant response element (ARE) signaling pathway measured by Nrf2-dependant transcriptional activity (AID 720636; active = well fitted curve in the direction sought with a large enough effect in the repeat runs; an effect the other way counts as inactive or inconclusive;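 note: HepG2 cells with an ARE-driven luciferase reporter; % of control where 0% means no effect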)
Summary of the method: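 Attachment 6 hr at 37 C, then compound versus DMSO vehicle for 16 hr in ARE-luc HepG2 cells (1% dialyzed FBS); luminescence recorded 30 min after ONE-Glo addition at room temperature.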

[14] = qHTS assay for small molecule agonists of the antioxidant response element (ARE) signaling pathway measured by Nrf2-dependant transcriptional activity - cell viability counter screen (AID 720653; active = well fitted curve in the direction sought with a large enough effect in the repeat runs; an effect the other way counts as inactive or inconclusive; note: % is set by controls: 0 for no effect and ±100 for the full control effect); conditions: ARE-bla HepG2 viability, CellTiter-Glo ATP luminescence, 16 h; hits give low values
Summary of the method: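 Cytotoxicity counter screen: intracellular ATP quantified by CellTiter-Glo luminescence in the same ARE-bla HepG2 plates, after 16 h compound exposure and a 2 h beta-lactamase substrate step.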

[15] = Cellular Toxicity (caspase-3) Mesangial (AID 660);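 note: combined caspase 3 and 7 activity read by Caspase-Glo luminescence; cells exposed to compound for 16 h before the caspase read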
Summary of the method: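 Concentration-response qHTS: compound-induced rise in caspase 3/7 luminescence in human mesangial cells after 16 h, normalized to DMSO and 100 uM tamoxifen controls.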

[16] = Cellular Toxicity (caspase-3) Hek293 (AID 664); conditions: HEK293 caspase-3 activation, DMSO = 0%, 100 µM tamoxifen = 100%; at 92.2 µM (top of the series);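 note: cells exposed to compound for 16 h at 37 °C before readout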
Summary of the method: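 Activation of caspase-3/7 is measured as increased luminescence from cleaved peptide-aminoluciferin substrate in HEK293 cells treated 16 hours at 37 °C. AC50 values come from Hill-equation fits of concentration-response data.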

[17] = Cellular Toxicity (caspase-3) NIH 3T3 (AID 666);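 note: caspase signal read after 16 h compound exposure; 0% = DMSO basal and 100% = 100 µM tamoxifen stimulation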
Summary of the method: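 Concentration-response qHTS in NIH 3T3 mouse fibroblasts scores caspase-3/7 activation as rising luminescence after 16 hr compound exposure. Signals are scaled between DMSO-only and 100 uM tamoxifen.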

[18] = Cell Viability - LYMP2-004 (AID 966);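 note: plate controls were DMSO only for no effect and tetraoctylammonium bromide control for full effect; nearly all actives have a fitted effect of over 65% in size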
Summary of the method: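 Acute toxicity is scored as a concentration-dependent drop in intracellular ATP, quantified by luciferase luminescence, in human lymphoblastoid cells exposed to compound for 24 hr. AC50 derives from Hill-equation modelling.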

[19] = Cell Viability - LYMP2-011 (AID 969);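 note: 0% = DMSO only and full inhibition = 92 µM tetraoctylammonium bromide; nearly all actives have a fitted effect of over 60% in size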
Summary of the method: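 Acute toxicity is scored as a concentration-dependent drop in intracellular ATP of a human lymphoblastoid line after 24 hr treatment. Values are AC50s modeled with the Hill equation.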

[20] = target: Vitamin D3 receptor (Homo sapiens) (UniProt P11473); assay: qHTS assay for small molecule agonists of vitamin D receptor signaling (AID 588543; calls by dose curve;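 note: 0% = DMSO basal and 100% = reference agonist control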)
Summary of the method: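 Reporter cells (HEK293T, VDR-UAS-bla) were seeded in medium with 2% charcoal-stripped serum and incubated 5 h, then compounds in concentration series were added for 16 h at 37 °C. Stimulation was scaled between DMSO basal and 50 nM 1α,25-dihydroxyvitamin D3.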

Vitamin D3 receptor (Homo sapiens), sequence (P11473 whole entry, looked up): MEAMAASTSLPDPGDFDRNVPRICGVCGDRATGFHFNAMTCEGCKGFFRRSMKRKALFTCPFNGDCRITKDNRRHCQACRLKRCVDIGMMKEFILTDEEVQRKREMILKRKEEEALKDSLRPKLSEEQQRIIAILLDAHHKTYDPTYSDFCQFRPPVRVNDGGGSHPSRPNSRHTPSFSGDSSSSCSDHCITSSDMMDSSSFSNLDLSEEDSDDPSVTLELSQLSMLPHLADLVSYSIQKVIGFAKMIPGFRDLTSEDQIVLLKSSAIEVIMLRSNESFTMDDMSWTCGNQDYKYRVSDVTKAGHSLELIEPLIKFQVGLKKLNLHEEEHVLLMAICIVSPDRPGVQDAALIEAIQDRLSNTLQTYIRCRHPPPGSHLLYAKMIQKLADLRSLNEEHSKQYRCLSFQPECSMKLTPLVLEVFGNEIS
Nuclear receptor ROR-gamma (Homo sapiens), sequence (P51449 whole entry, looked up): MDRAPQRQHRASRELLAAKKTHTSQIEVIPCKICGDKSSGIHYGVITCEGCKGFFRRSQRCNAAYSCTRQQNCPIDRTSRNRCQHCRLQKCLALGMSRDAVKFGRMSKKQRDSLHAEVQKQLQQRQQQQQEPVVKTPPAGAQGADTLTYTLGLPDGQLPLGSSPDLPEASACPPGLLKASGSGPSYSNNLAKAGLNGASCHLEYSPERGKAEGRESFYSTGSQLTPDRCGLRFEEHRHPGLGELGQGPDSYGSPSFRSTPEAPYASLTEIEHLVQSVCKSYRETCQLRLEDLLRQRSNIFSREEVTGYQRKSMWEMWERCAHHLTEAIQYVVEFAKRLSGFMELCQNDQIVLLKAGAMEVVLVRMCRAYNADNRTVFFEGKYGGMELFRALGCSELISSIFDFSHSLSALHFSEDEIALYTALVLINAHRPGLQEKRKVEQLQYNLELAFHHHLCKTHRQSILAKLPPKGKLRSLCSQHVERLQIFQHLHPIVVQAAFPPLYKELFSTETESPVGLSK

C/C=C/CC#N
inactive: Potency [1] | outcome [2] | outcome [3] | outcome [4] | Potency [5] | Potency [6] | Potency [7] | Potency [8] | Potency [9] | activation [10] -0.715% | Potency [11] | Potency [12] | Potency [13] | max response [14] -11.2%

O=P(OCCCl)(OCCCl)OCCCl
inactive: outcome [2] | outcome [3] | outcome [15] | caspase-3 activation [16] 4.86% | Potency [17] | outcome [4] | Potency [5] | Potency [18] | Potency [6] | Potency [19] | Potency [7] | Potency [9] | outcome [20] | activation [10] -2.67% | Potency [11] | Potency [12] | Potency [13] | max response [14] 4.31%

[N-]=[N+]=[N-]
inactive: Potency [1] | outcome [3] | outcome [15] | caspase-3 activation [16] -2.5% | Potency [17] | outcome [4] | Potency [5] | Potency [6] | Potency [7] | Potency [8] | Potency [9] | outcome [20] | activation [10] -1.87% | Potency [11] | Potency [13]

COc1ccc(C=O)cc1
inactive: outcome [3] | outcome [15] | caspase-3 activation [16] 1.65% | Potency [17] | outcome [4] | Potency [5] | Potency [18] | Potency [7] | Potency [8] | Potency [9] | outcome [20] | activation [10] -1.3% | Potency [12] | Potency [13] | max response [14] 7.96%

COC(=O)c1ccccc1N
inactive: Potency [1] | outcome [2] | outcome [3] | outcome [15] | caspase-3 activation [16] -1.69% | Potency [17] | outcome [4] | Potency [5] | Potency [18] | Potency [6] | Potency [19] | Potency [7] | Potency [8] | Potency [9] | outcome [20] | activation [10] -1.42% | Potency [12] | Potency [13]

CC(=O)[O-].CC(=O)[O-].CC(=O)[O-].[Cr+3]
inactive: Potency [1] | outcome [2] | outcome [3] | caspase-3 activation [16] 1.42% | Potency [17] | outcome [4] | Potency [5] | Potency [18] | Potency [6] | Potency [19] | Potency [8] | Potency [9] | Potency [11] | max response [14] 2.78%

ClP(Cl)(Cl)(Cl)Cl
inactive: Potency [1] | outcome [2] | outcome [3] | outcome [15] | caspase-3 activation [16] -1.32% | Potency [17] | outcome [4] | Potency [5] | Potency [19] | Potency [7] | Potency [8] | outcome [20] | activation [10] -1.29% | Potency [11] | Potency [12] | Potency [13] | max response [14] -1.82%

Cc1cc(-c2cc(C)c(N)c(C)c2)cc(C)c1N
inactive: Potency [1] | outcome [3] | outcome [15] | caspase-3 activation [16] -0.121% | Potency [17] | outcome [4] | Potency [5] | Potency [6] | Potency [7] | Potency [8] | Potency [9] | outcome [20] | activation [10] -3.17% | Potency [11] | Potency [12] | Potency [13]
